Experimental findings from PubChem BioAssay (NCI) are described below.

Each structure is given as a SMILES string. About 83,000 compounds went through this panel and 20% of them were active in at least one assay; those are over-represented in the sample as a whole.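 Values shown are percent growth following 48 h exposure of cells in 96-well plates to a single concentration of compound; below 10 was considered active.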 Values without a mark were called inactive. Calls of active or inactive are those of the source.

Common to all, as to assay: NCI-60 one-dose screen, 48 h (100 = growth as untreated, 0 = no growth, -100 = all killed)
Details in all cases: 10 µM unless noted

Test [1] deals with NCI-H23 lung.
Test [2] deals with NCI-H226 lung.
Test [3] concerns NCI-H322M lung.
The test system of test [4] is HOP-62 NSCLC.
Test [5] concerns NCI-H460 lung.
In test [6] the test system is 786-0 renal.
Test [7] relates to DU-145 prostate.
For test [8], the system named is MDA-MB-231 breast.
Test [9] has as its system SF-268 CNS.
Test [10] relates to SNB-19 CNS.
The test system of test [11] is UACC-62 melanoma.
Test [12] relates to SK-MEL-28 melanoma.
In test [13] the test system is SN12C renal.
In test [14] the test system is UO-31 renal.
The test system of test [15] is OVCAR-5 ovarian.
Test [16] concerns OVCAR-3 ovarian.
Test [17] relates to NCI/ADR-RES ovarian.
In test [18] the test system is MDA-MB-435 melanoma.
In test [19] the test system is MCF7 breast.
Test [20] concerns KM12 colon.

Turning to `C1CNC2CCCC2C1` (centres undefined), the growth in test [1] is 108%; in test [2], 98.1%; in test [3] it was 104%; in test [4] it was 102%; in [5] it was 108%; in [6], 105%. The growth in test [7] was 107%; in test [8], 118%; in test [9], 104%; in test [10] it was 111%; in test [11], 108%; in [12], 111%. Besides, the growth in [13] was 111%; in test [14], 82.5%; in test [15], 103%; in test [16], 107%; in test [17] it was 109%; in [18], 105%. Also, the growth in test [19] is 99.7%; in test [20] it was 97%.

Consider `CC1(C)N=C(N)N=C(N)N1c1cccc(C(=O)Nc2cccc(S(=O)(=O)F)c2)c1`, for which the growth was 107% in test [1]; 99% in [2]; 100% in test [3]; 105% in test [4]; 97.3% in test [5]; 99.5% in test [6]. In addition, the growth in test [7] is 114%; in [8] it was 113%; in test [9] it was 112%; in test [10], 97.3%; in test [11], 99%; in [12] it was 103%. In addition, the growth was 101% in test [13]; 78.5% in [14]; 89.4% in test [15]; 112% in test [16]; 104% in test [17]; 98.4% in test [18]. Moreover, the growth is 95.5% in test [19] and 102% in test [20].

For `CCC[CH2][Sn]([CH2]CCC)([CH2]CCC)[O]C(=O)CC`, the growth is -87.1% (active) in test [1]; -58.9% (active) in test [2]; -95.2% (active) in test [3]; -88.9% (active) in test [4]; -84.1% (active) in test [5]; -94.5% (active) in test [6]. Also, the growth in [7] is -97.7% (active); in test [8] it was -79.4% (active); in [9] it was -97.3% (active); in test [10], -75.6% (active); in test [11], -90% (active); in [12] it was -98.3% (active). In addition, the growth in test [13] was -80.6% (active); in [14], -90.4% (active); in test [15], -91.2% (active); in [16] it was -99.1% (active); in [17], -87% (active); in test [18], -89.3% (active). Also, the growth was -82.1% (active) in test [19] and -93.2% (active) in test [20].

With `COc1cc(C2=NN(c3ccccc3)C(c3sc(N(CCCl)CCCl)nc3Cl)C2)cc(OC)c1OC` (centres undefined), the growth is 92.5% in test [1]; 81.8% in test [2]; 91.4% in test [3]; 79.7% in test [4]; 91.6% in test [5]; 91.8% in test [6]. Moreover, the growth in test [7] is 102%; in [8] it was 85.6%; in test [9], 80.7%; in [10] it was 86.4%; in test [11], 48.4%; in [12] it was 99.1%. Moreover, the growth in test [13] is 79.9%; in test [14], 75.5%; in [15], 99.5%; in test [16], 98.7%; in test [17] it was 93.8%; in test [18], 101%. Further, the growth in test [19] was 86.6%; in test [20], 82.8%.

Turning to `CN1CC2CCC(C1)C2=O`, the growth in test [1] was 106%; in test [2], 103%; in [3] it was 88.4%; in test [4] it was 84.4%; in [5], 104%; in test [6] it was 97.1%. Further, the growth is 115% in test [7]; 124% in test [8]; 106% in test [9]; 105% in [10]; 110% in test [11]; 113% in test [12]. Besides, the growth in [13] is 99.8%; in [14], 62.7%; in test [15], 103%; in test [16], 106%; in test [17] it was 106%; in [18], 97.7%. For the same compound, the figures for the growth in [19] and in test [20] were 102% and 115%, respectively.

With `COC1=CC(=O)OC(CCc2ccc3c(c2)OCO3)C1` (centres undefined), the growth was 121% in [1]; 105% in test [2]; 132% in test [3]; 106% in test [4]; 103% in test [5]; 112% in test [6]. For the same compound, the growth in [7] is 122%; in test [8], 114%; in test [9], 101%; in [10] it was 103%; in [11], 107%; in test [12] it was 117%. Also, the growth was 107% in test [13]; 101% in test [14]; 101% in [15]; 122% in test [16]; 120% in test [17]; 112% in [18]. In addition, the values for the growth in test [19] and in [20] were 86.9% and 109%, respectively.

For `CCC1([N+](=O)[O-])COP(=O)(NCc2cccnc2)OC1` (centres undefined), the growth is 115% in test [1]; 99.9% in test [2]; 111% in [3]; 103% in [4]; 104% in test [5]; 96.4% in test [6]. For the same compound, the growth was 103% in test [7]; 111% in [8]; 106% in test [9]; 108% in test [10]; 105% in [11]; 113% in test [12]. Further, the growth in [13] was 114%; in [14], 91.1%; in [15] it was 99.7%; in [16], 113%; in [17], 112%; in test [18] it was 117%. Further, the growth in [19] is 115%; in test [20], 103%.

`CC1(C)CC2(CC(C)(C)c3cc(O)c(O)cc32)c2cc(O)c(O)cc21`: the growth in [1] is 108%; in test [2] it was 85.7%; in [3], 102%; in test [4], 95.9%; in test [5] it was 97.7%; in test [6], 94%. Moreover, the growth in test [7] is 98.8%; in test [8], 91.5%; in test [9], 88.6%; in [10] it was 104%; in test [11] it was 83.3%; in test [12], 97%. Besides, the growth is 94.2% in test [13]; 75.2% in [14]; 93% in test [15]; 88.9% in test [16]; 103% in test [17]; 84.8% in test [18]. Also, the growth in test [19] is 94.5%; in [20] it was 94.4%.

Consider `CC1(C)N=C(N)N=C(N)N1c1ccc(CCC(=O)Nc2cccc(S(=O)(=O)F)c2)cc1`, for which the growth is 63.8% in [1]; 89% in test [2]; 79% in test [3]; 82.8% in test [4]; 27.7% in [5]; 58% in [6]. The growth is 72.1% in test [7]; 104% in test [8]; 51.6% in test [9]; 51.9% in test [10]; 45.3% in [11]; 103% in test [12]. In addition, the growth was 46.5% in test [13]; 85.2% in test [14]; 91.2% in [15]; 114% in test [16]; 35.3% in test [18]; 54.6% in [19]. Moreover, in test [20], the growth is 75%.
